In PubChem BioAssay (NCATS):
Inconclusive results are not listed. Some compounds were tested as several samples or in several runs, with calls that do not always agree. Activity calls are given as the source filed them. Unless noted, calls follow the shape of the full dose curve.

Experiments:
[1] = Primary qHTS for inhibitors of SARS-S pseudo-typed particle cell entry (AID 1479145); settings: outcome: dose series up to 57.1 µM unless noted; also: nearly all actives have a fitted effect of over 45% in size; also: potency is read from the fitted curve at half-maximal effect; as to activity change, negative = inhibition: % is scaled to controls: 0 for no effect and ±100 for the full control effect
[2] = Primary qHTS for Huh7 cytotoxicity: counterscreen for inhibitors of MERS-S pseudotyped particle cell entry (AID 1479147); settings: outcome: dose series up to 57.1 µM unless noted; also: potency is read from the fitted curve at half-maximal effect
[3] = Primary qHTS for inhibitors of MERS-S pseudo-typed particle cell entry (AID 1479149); settings: outcome: dose series up to 57.1 µM unless noted; also: nearly all actives have a fitted effect of over 60% in size; also: potency is read from the fitted curve at half-maximal effect; as to activity change, negative = inhibition: % is scaled to controls: 0 for no effect and ±100 for the full control effect
[4] = Primary qHTS for Vero E6 cytotoxicity: counterscreen for inhibitors of SARS-S pseudo-typed particle cell entry (AID 1479150); settings: outcome: dose series up to 57.1 µM unless noted
[5] = Cytotoxicity counterscreen for inhibitors of SARS-CoV-2 cell entry (AID 1645845); settings: outcome: dose series up to 57.1 µM unless noted; also: nearly all actives have a fitted effect of over 50% in size; also: potency is read from the fitted curve at half-maximal effect; as to activity change, negative = cytotoxicity: % is scaled to controls: 0 for no effect and ±100 for the full control effect
Outline: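 HEK293-ACE2 cells (Expi293F stably expressing human ACE2) seeded overnight, then compound for 1 h plus 48 h at 37C. Viability as ATP content by luminescence; normalized to wells with cells and media-only wells.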

[6] = Primary qHTS to identify inhibitors of SARS-CoV-2 cell entry (AID 1645846); settings: SARS-CoV-2 pseudovirus cell entry assay, luminescence; also: nearly all actives have a fitted effect of over 45% in size
Outline: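 Data are normalized to wells receiving SARS-CoV-2-S pseudoparticles and those given bald particles. Entry signal was luciferase luminescence in stable hACE2 Expi293F cells, 48 hr post-infection, after 1 hr compound pretreatment.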

[7] = biological target: Glutathione peroxidase 1 (Homo sapiens) (UniProt P07203); assay: Primary qHTS Assay for Inhibitors of Recombinant Selenoprotein Glutathione Peroxidase 1 (GPX1) (AID 1845191; active = well fitted inhibition curve with a large enough effect; also: nearly all actives have a fitted effect of over 65% in size)
Outline: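 GR-coupled assay: compounds preincubated 30 min at room temperature with GPX1, then reaction started with CHP; final 10 nM GPX1, 1 mM GSH, 0.5 mM CHP, 0.5 mM NADPH, 100 nM GR, 0.01% BSA, pH 7.5 Tris buffer. NADPH fluorescence (340/450 nm) read at 0 and 15 min.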

[8] = biological target: Phospholipid hydroperoxide glutathione peroxidase GPX4 (Homo sapiens) (UniProt P36969); assay: Primary qHTS Assay for Inhibitors of Recombinant Selenoprotein Glutathione Peroxidase 4 (GPX4) (AID 1845192; active = well fitted inhibition curve with a large enough effect; also: nearly all actives have a fitted effect of over 65% in size; as to activity change, negative = inhibition: % is scaled to controls: 0 for no effect and ±100 for the full control effect)
Outline: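 GR-coupled assay: recombinant GPX4 preincubated 30 min with compound at room temperature; final 200 nM GPX4, 1 mM GSH, 0.5 mM cumene hydroperoxide, 0.5 mM NADPH, 100 nM GR, 0.01% BSA, pH 7.5 Tris. NADPH fluorescence (340/450 nm) read at 0 and 15 min.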

[9] = biological target: Peroxisome proliferator-activated receptor delta (Homo sapiens) (UniProt Q03181); assay: qHTS assay for small molecule agonists of peroxisome proliferator-activated receptor delta signaling (AID 588534);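 also: 0% = DMSO basal wells and 100% = positive control agonist at 10 µM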
Outline: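 Cell-based beta-lactamase reporter assay run in agonist mode: cells seeded and incubated 5 hrs at 37 C, compounds added and incubated 18 hrs at 37 C. CCF4 dye fluorescence read after 2 hrs at RT; EC50 and efficacy from Hill fits.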

[10] = VSVG counterscreen qHTS to identify inhibitors of SARS-CoV-2 cell entry (AID 1645847); also: potency is read from the fitted curve at half-maximal effect; nearly all actives have a fitted effect of over 65% in size
Outline: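 Counterscreen using VSV-G (not spike) pseudotyped MLV particles on ACE2-expressing Expi293F cells after 1 h compound preincubation; infection ran 48 h at 37 °C. Data normalized to VSV-G PP and bald-PP wells.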

[11] = biological target: Bile acid receptor (Homo sapiens) (UniProt Q96RI1); assay: qHTS assay for small molecule agonists of farnesoid X receptor signaling (AID 588527); settings: HEK293T FXR-UAS-bla, beta-lactamase ratio, 16 h; stronger effect = higher value;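 also: 0% = vehicle basal and 100% = reference agonist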
Outline: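 Agonist-mode beta-lactamase reporter in GeneBLAzer FXR-UAS-bla HEK293T cells, titration up to 92 uM, 16 h exposure at 37 C, CCF4 fluorescence. Response scaled to DMSO (0%) and 100 uM chenodeoxycholic acid (100%), then Hill-fitted for EC50 and efficacy.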

[12] = qHTS assay for small molecule agonists of retinoid X receptor alpha signaling (AID 588544); settings: HEK293T RXRa-UAS-bla, beta-lactamase reporter, 18 h; 530 nm emission
[13] = biological target: Thyroid hormone receptor beta (Homo sapiens) (UniProt P10828); assay: qHTS assay for small molecule agonists of thyroid hormone receptor beta signaling (AID 588545);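 also: 0% = DMSO only and 100% = 10 nM T3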
Outline: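 TR-UAS-bla GripTite HEK 293 cells (2500/well, medium with 2% charcoal/dextran FBS) were treated in agonist mode for 18 h at 37 C, titrated. Beta-lactamase was read by CCF4 ratio after 2 h; normalized to 10 nM T3 (100%) and DMSO, Hill-fitted for EC50 and efficacy.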

[14] = qHTS assay for small molecule agonists of the antioxidant response element (ARE) signaling pathway (AID 651741; active = well fitted activation curve with a large enough effect in the signal ratio; the % refers to the signal ratio; also: potency is read from the fitted curve at half-maximal effect; as to activation: % of control where 0% means no effect)
Outline: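 HepG2 ARE-bla cells plated at 2,000 cells/well and incubated 5 h at 37 C/5% CO2 received 23 nL compound in DMSO. After 16 h at 37 C, LiveBLAzer B/G FRET substrate was applied for 2 h at room temperature and fluorescence read.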

[15] = activity change, negative = inhibition: at 57.1 µM (top of the series) unless noted, outcome: at 57.1 µM (top of the series) unless noted

Peroxisome proliferator-activated receptor delta (Homo sapiens), sequence (Q03181 whole entry, looked up): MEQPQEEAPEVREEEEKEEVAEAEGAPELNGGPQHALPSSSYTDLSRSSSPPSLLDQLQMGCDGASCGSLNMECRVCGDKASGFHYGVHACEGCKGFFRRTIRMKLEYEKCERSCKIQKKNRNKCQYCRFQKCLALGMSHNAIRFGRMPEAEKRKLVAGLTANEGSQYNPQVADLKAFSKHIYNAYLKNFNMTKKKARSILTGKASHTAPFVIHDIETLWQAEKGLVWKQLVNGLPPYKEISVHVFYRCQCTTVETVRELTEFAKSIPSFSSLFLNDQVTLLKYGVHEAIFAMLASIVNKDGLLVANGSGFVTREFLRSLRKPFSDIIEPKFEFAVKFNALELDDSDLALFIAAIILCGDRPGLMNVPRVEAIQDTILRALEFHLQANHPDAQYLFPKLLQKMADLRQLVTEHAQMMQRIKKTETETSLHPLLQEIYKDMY
Glutathione peroxidase 1 (Homo sapiens), sequence (P07203 whole entry, looked up): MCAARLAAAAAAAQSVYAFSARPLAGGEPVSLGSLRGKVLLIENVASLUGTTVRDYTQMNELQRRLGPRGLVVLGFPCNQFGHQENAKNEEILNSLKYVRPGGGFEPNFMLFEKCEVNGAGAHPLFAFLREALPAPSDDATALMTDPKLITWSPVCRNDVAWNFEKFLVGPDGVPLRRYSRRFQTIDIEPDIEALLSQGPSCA
Phospholipid hydroperoxide glutathione peroxidase GPX4 (Homo sapiens), sequence (P36969 whole entry, looked up): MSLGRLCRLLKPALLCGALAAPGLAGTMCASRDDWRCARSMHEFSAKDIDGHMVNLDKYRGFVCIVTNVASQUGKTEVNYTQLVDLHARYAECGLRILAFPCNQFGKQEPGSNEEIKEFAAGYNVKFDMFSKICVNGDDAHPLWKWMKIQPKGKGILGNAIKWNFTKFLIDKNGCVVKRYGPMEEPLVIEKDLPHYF
Thyroid hormone receptor beta (Homo sapiens), sequence (P10828 whole entry, looked up): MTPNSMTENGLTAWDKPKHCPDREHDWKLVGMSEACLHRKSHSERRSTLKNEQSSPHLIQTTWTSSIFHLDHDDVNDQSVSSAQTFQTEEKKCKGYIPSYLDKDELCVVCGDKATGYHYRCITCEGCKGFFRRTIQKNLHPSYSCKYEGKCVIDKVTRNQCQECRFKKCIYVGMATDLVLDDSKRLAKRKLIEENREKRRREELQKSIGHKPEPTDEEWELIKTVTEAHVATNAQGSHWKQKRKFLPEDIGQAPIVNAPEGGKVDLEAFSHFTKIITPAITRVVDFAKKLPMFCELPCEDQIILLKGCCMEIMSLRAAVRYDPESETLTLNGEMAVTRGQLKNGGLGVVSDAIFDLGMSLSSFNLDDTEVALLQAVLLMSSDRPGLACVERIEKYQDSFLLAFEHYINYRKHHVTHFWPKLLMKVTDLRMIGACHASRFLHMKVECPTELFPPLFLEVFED
Bile acid receptor (Homo sapiens), sequence (Q96RI1 whole entry, looked up): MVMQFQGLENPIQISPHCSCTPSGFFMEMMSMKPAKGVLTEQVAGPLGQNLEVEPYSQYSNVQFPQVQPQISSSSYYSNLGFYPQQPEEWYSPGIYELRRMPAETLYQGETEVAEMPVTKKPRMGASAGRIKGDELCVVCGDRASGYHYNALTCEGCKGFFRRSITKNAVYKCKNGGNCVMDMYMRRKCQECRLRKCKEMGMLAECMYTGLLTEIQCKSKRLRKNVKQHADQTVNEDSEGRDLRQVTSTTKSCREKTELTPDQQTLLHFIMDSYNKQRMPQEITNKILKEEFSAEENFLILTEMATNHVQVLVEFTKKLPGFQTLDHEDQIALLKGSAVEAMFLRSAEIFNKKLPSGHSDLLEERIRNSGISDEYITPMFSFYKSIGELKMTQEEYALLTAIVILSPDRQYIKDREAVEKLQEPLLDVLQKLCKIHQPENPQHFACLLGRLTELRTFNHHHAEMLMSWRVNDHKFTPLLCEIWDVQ

CCCCOc1ccc(C[N+]2(C)C3CCC2CC(OC(=O)[C@H](CO)c2ccccc2)C3)cc1 (stereo partly specified)
-21.1%: activity change, negative = inhibition [6, 15]
inactive: Potency [1] | Potency [2] | Potency [3] | Potency [4] | Potency [5] | Potency [7] | Potency [8]

Fc1cccc(Br)c1NC1=NCCN1
inactive: Potency [1] | Potency [2] | Potency [3] | Potency [4] | Potency [5] | Potency [7] | Potency [8]

CN[C@@H]1[C@H](O[C@H]2[C@H](O[C@@H]3[C@@H](O)[C@H](O)[C@@H](N=C(N)N)[C@H](O)[C@H]3N=C(N)N)O[C@@H](C)[C@]2(O)C=O)O[C@@H](CO)[C@H](O)[C@H]1O
-18.7% [at 11.3 µM]: activity change, negative = inhibition [6, 15]
inactive: activity change, negative = inhibition [1] -20.2% [at 11.4 µM] | activity change, negative = cytotoxicity [2] -3.3% [at 11.4 µM] | outcome [3] inactive [at 11.4 µM] | activity change, negative = cytotoxicity [4] -2.76% [at 11.4 µM] | Potency [5] | Potency [6, 15]

C=C[C@H]1CN2CC[C@H]1C[C@H]2[C@H](O)c1ccnc2ccccc12
inactive: Potency [1] | Potency [2] | Potency [3] | Potency [4] | Potency [5] | Potency [7] | Potency [8]

C=C/C=C/CC1=C(C)[C@H](OC(=O)[C@H]2[C@H](/C=C(\C)C(=O)OC)C2(C)C)CC1=O
inactive: Potency [1] | Potency [2] | Potency [3] | Potency [4] | Potency [5] | Potency [7] | Potency [8]

C[C@H]1[C@H](O)[C@@H](C)/C=C/C=C/CC/C=C/C=C/C=C/C=C/C(OC2O[C@H](C)[C@@H](O)[C@H](N)[C@@H]2O)CC2O[C@](O)(CC(O)C(O)CCC(O)CC(O)CC(O)CC(=O)O[C@H]1C)CC(O)C2C(=O)O (stereo partly specified)
-22.7%: activity change, negative = inhibition [6, 15]
inactive: Potency [1] | Potency [2] | Potency [3] | Potency [4] | Potency [5] | Potency [7]

c1ccc2scnc2c1
inactive: outcome [9] | Potency [1] | Potency [2] | Potency [3] | Potency [4] | Potency [5]
-27.1%: activity change, negative = inhibition [6, 15]

CCC(O)c1ccccc1 (stereo unspecified)
-0.957%: activity change, negative = inhibition [6, 15]
inactive: Potency [1] | Potency [2] | Potency [3] | Potency [4] | Potency [5]

C=CCCCCCCCCC(=O)O[C@H]1CC[C@H]2[C@@H]3CCC4=CC(=O)C=C[C@]4(C)[C@H]3CC[C@]12C
inactive: Potency [1] | Potency [2] | Potency [3] | Potency [4] | Potency [5] | Potency [7] | Potency [8]

CC(=O)[C@@]1(O)CC[C@H]2[C@@H]3CCC4=CC(=O)CC[C@@H]4[C@H]3CC[C@@]21C
-22.5%: activity change, negative = inhibition [6, 15]
inactive: Potency [1] | Potency [2] | Potency [3] | Potency [4] | Potency [5] | Potency [7] | Potency [8]

C[N+]1([O-])[C@H]2CC(OC(=O)C(CO)c3ccccc3)C[C@H]1[C@H]1O[C@H]12 (stereo partly specified)
inactive: Potency [1] | Potency [2] | Potency [3] | Potency [4] | Potency [5] | Potency [7] | Potency [8]

C=C1C[C@@H]2CC[C@@]34C[C@H]5O[C@H]6[C@@H](O3)[C@H]3O[C@H](CC[C@@H]3O[C@H]6[C@H]5O4)CC(=O)C[C@@H]3[C@@H](OC)[C@@H](C[C@H](O)CN)O[C@H]3C[C@H]3O[C@@H](CC[C@@H]1O2)C[C@@H](C)C3=C
inactive: Potency [1] | Potency [2] | Potency [3] | Potency [4] | Potency [5]
-91.9%: activity change, negative = inhibition ([6]; at 11.3 µM (top of the series))
active: Potency [10] 111 nM
-84.4%: activity change, negative = inhibition ([6]; at 57.1 µM (top of the series))

OC[C@H]1O[C@@](CO)(O[C@H]2O[C@H](CO)[C@@H](O)[C@H](O)[C@H]2O)[C@@H](O)[C@@H]1O
inactive: activation [11] -1.48% | outcome [9] | Potency [1] | Potency [2] | Potency [3] | Potency [4] | Potency [5]

O=C(NNCS(=O)(=O)O)c1ccncc1
-23.7%: activity change, negative = inhibition [6, 15]
inactive: Potency [1] | Potency [2] | Potency [3] | Potency [5]

CCC(C(=O)O)[C@H]1CC[C@H](C)[C@H]([C@@H](C)[C@H](O)[C@H](C)C(=O)[C@H](CC)[C@H]2OC3(C=C[C@@H](O)[C@]4(CC[C@@](C)([C@H]5CC[C@](O)(CC)[C@H](C)O5)O4)O3)[C@H](C)C[C@@H]2C)O1 (stereo partly specified)
active: Potency [1] 3980 nM | Potency [2] 7940 nM | Potency [3] 891 nM | Potency [5] 2510 nM

N[C@@H]1CCCCN(c2c(F)cc3c(=O)c(C(=O)O)cn(C4CC4)c3c2Cl)C1
inactive: Potency [1] | Potency [2] | Potency [3] | Potency [4]
-8.2%: activity change, negative = inhibition [6, 15]

O=P(O)(O)OP(=O)(O)O
-3.78%: activity change, negative = inhibition [6, 15]
inactive: Potency [1] | Potency [2] | Potency [3] | Potency [4]

O=C(OCc1ccccc1)c1cccnc1
1.27%: activity change, negative = inhibition [6, 15]
inactive: Potency [1] | Potency [2] | Potency [3] | Potency [5]

Cc1cccc(O)c1
-15.1%: max response [12]
inactive: outcome [13] | Potency [1] | Potency [2] | Potency [3] | Potency [4] | Potency [5]
355 µM (active) and inactive: Potency [14]

CCCCC(=O)O[C@]1(C(=O)COC(C)=O)CC[C@H]2[C@@H]3CCC4=CC(=O)C=C[C@]4(C)[C@H]3[C@@H](O)C[C@@]21C
-22.7%: activity change, negative = inhibition [6, 15]
inactive: Potency [1] | Potency [2] | Potency [3] | Potency [4]

CN(C)Cc1ccccc1
inactive: outcome [9] | Potency [1] | Potency [2] | Potency [3] | Potency [4] | Potency [5]

NC(=O)C1CCCN1C(=O)C(Cc1cnc[nH]1)NC(=O)C1CCC(=O)N1 (stereo unspecified)
inactive: Potency [1] | Potency [2] | Potency [3] | Potency [4] | Potency [6, 15]
